Data: the supplement of paper PMC9254222
The full ranking holds about 1,100 compounds; the median of “Renilla luciferase signal (cell health) relative to plate median” is about 0.97, and the highest 2% start at about 1.6. The sample as a whole holds a higher share of the highest values than the screen did.

System: HEK293T (UBE3A T485A transfected, BAR Wnt reporter)
Assay: Renilla luciferase signal (cell health) relative to plate median (fold (linear ratio)); higher = higher Renilla signal
Conditions: 24 h
Outline: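 Chemicals at 0.01–100 uM were left on transfected HEK293T cells for 24 h, after a four-hour wait following transfection. The cells held a BAR firefly luciferase Wnt reporter, TK-Renilla and an expression plasmid. Wnt activity, as the firefly/Renilla ratio from a Dual-Glo luciferase readout, and cell health, as raw Renilla, were median-centred within each plate. Results average four biological replicates.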

Structure (SMILES)	Renilla luciferase signal (concentration: 0.01 uM)	Renilla luciferase signal (concentration: 0.1 uM)	Renilla luciferase signal (concentration: 1 uM)	Renilla luciferase signal (concentration: 10 uM)	Renilla luciferase signal (concentration: 100 uM)
Cc1cnc(C2=NC(=O)C(C)(C(C)C)N2)c(C(=O)O)c1 (stereo unspecified) [Imazapic]	1.11	1.17	1.18	1.14	1.72
COC(=O)NC(=S)Nc1ccccc1NC(=S)NC(=O)OC [Thiophanate-methyl]	1.37	0.913	1	1.01	0.274
ClC(Cl)=C(c1ccc(Cl)cc1)c1ccc(Cl)cc1		0.978	1.09	1.13	1.33
Cc1cccc(C)c1N [2,6-Dimethylaniline]		0.815	0.773	0.833	0.897
CC1(C)C(C=C(Cl)Cl)C1C(=O)OC(C#N)c1ccc(F)c(Oc2ccccc2)c1 (stereo unspecified) [Cyfluthrin]	1.01	1.31	1.27	0.975	1.1
CC(C)(C)C(O)C(Oc1ccc(Cl)cc1)n1cncn1 (stereo unspecified) [Triadimenol]	1.01	0.885	0.844	0.906	0.699
CC(C)(C)OOC(C)(C)C [Di-tert-butyl peroxide]		1.07	0.922	1.09	1.12
Nc1c(Cl)c(Cl)nc(C(=O)O)c1Cl [Picloram]	1.22	0.925	1.11	1.09	1.33
COc1ccc(-c2ccccc2)cc1NNC(=O)OC(C)C [Bifenazate]	1.24	1.21	1.11	1.06	0.851
CN(C)c1nc(=O)n(C2CCCCC2)c(=O)n1C [Hexazinone]	0.842	0.839	0.85	0.916	1.2
Oc1ccc2ccc3cccc4ccc1c2c34 [1-Hydroxypyrene]		1.01	1.06	1.09	0.811
